# Values joined by “and” are separate entries in the source; they are usually repeats but may differ in a detail not shown here. Equal entries are not always repeated. Records with an inconclusive call do not appear. A number with no mark means an inactive call. Active and inactive are the calls of the source. Calls follow the shape of the dose curve; as a rule, active = well fitted cell-killing curve with a large enough effect in the repeat runs; inconclusive = weak or mixed curves, or effect the other way; inactive = no such curve, though single readings can be large or run the other way.
# Assay: qHTS assay to identify small molecule agonists of the vitamin D receptor (VDR) signaling pathway - cell viability counter screen (AID 743224); also: nearly all actives have a fitted effect of over 50% in size
# Conditions: VDR-bla HEK293T viability, CellTiter-Glo luminescence, 16 h; series mostly up to 62.6 µM; activity change, negative = cytotoxicity: at the top concentration
# Description: U.S. Tox21 Program National Center for Advancing Translational Sciences [NCATS] NIH Chemical Genomics Center [NCGC] U.S. Environmental Protection Agency [EPA] National Institutes of Environmental Health Sciences [NIEHS] National Toxicology Program [NTP] U.S. Food and Drug Administration [FDA] Tox21 Assay Overview: The vitamin D receptor (VDR), a member of nuclear hormone receptor superfamily, plays a critical role in calcium homeostasis and bone metabolism. It is also involved in cell differentiation and growth, and thrombogenicity. […] The cytotoxicity of the Tox21 compound library against the VDR-bla cell line was tested in parallel by measuring the cell viability using CellTiter-Glo assay (Promega, Madison, WI) in the same wells.
# Tox21 Assay Protocol Summary: VDR-bla cells were dispensed at 2,000 cells/6 uL/well into black wall/clear-bottom 1536-well plates using a Multidrop Combi (Thermo Fisher Scientific, Waltham, MA) dispenser. After the assay plates were incubated at a 37C and 5% CO2 for 4 h, 23 nL of compounds dissolved in DMSO, positive controls or DMSO only was transferred to the assay plate by a Pintool station (Kalypsys, San Diego, CA). The plates were incubated at 37C and 5% CO2 for 16 h. After 1 uL of LiveBLAzerTM B/G FRET substrate was added using a Bioraptr Flying Reagent Dispenser (FRD) workstation (Beckman Coulter, Indianapolis, IN, USA), the plates were incubated at room temperature for 2 h, and fluorescence intensity was measured by an Envision plate reader (PerkinElmer, Shelton, CT). For cell viability readout that measures cytotoxicity, 3 ul/well of CellTiter-Glo reagent was added into the assay plates using a FRD. After 30 min incubation at room temperature, the luminescence intensity in the plates was measured using a ViewLux (PerkinElmer) plate reader.
# % is scaled to controls: 0 for no effect and ±100 for the full control effect; potency is read from the fitted curve at half-maximal effect.
SMILES,"activity change, negative = cytotoxicity",Potency
O=C(Cc1ccccc1)c1ccccc1,0.0614%,
Cc1ccccc1,14.4%,
CCC(C)Cl (stereo not given),-2.62%,
CC[N+]1(C)CCCC(OC(=O)C(O)(c2ccccc2)c2ccccc2)C1 (stereo not given),26.4%,
O=[N+]([O-])c1cc(Cl)c(Cl)cc1Cl,23.3%,
Cc1ncc(C[n+]2csc(CCO)c2C)c(N)n1,3.47%,
C[C@]12CC[C@H]3[C@@H](CCC4=CC(=O)CC[C@@H]43)[C@@H]1CC[C@@H]2OC(=O)CCc1ccccc1,6.05%,
CCC1(C2=NCCN2)Cc2ccccc2O1 (stereo not given),0.103%,
CCOC(=O)c1cn2nc(OP(=S)(OCC)OCC)cc2nc1C,-7.25%,
CCCBr,4.02%,
CCCCCCCCP(=O)(O)O,9.8%,
CC1(C)CC(=O)CC(C)(C)N1[O],1.12%,
CCOP(=S)(OCC)SCSc1cc(Cl)ccc1Cl,-1.51%,
C[N+](C)(C)CCOC(=O)C(O)(c1ccccc1)c1ccccc1,1.48%,
Oc1cccc(Cl)c1,4.53%,
Cc1cnc(C2=NC(C)(C(C)C)C(=O)N2)c(C(=O)O)c1 (stereo not given),4.4%,
C#CC(O)(C=CCl)CC (stereo not given),-2.17%,
CCCCCl,9.96% [at 81.1 µM],
Cc1ccc(N)c(C)c1,,inactive
CC(C)CCCCCCCOC(=O)c1ccccc1C(=O)OCCCCCCCC(C)C,13.4%,

SMILES,"activity change, negative = cytotoxicity",Potency
CCC(C)(C)O,4.68%,
CC(=O)OC(c1ccccc1)C(Cl)(Cl)Cl (stereo not given),-13%,
N#CC1(N=NC2(C#N)CCCCC2)CCCCC1,-2.93%,
O=[N+]([O-])O[C@H]1CO[C@H]2[C@@H]1OC[C@H]2O[N+](=O)[O-],-1.69%,
CC(C)(C)OOC(C)(C)CCC(C)(C)OOC(C)(C)C,12.4%,
SCc1ccccc1,-10.6% [at 81.1 µM],
O=C(N[C@H]1CN2CCC1CC2)c1ccc2c(c1)OCCO2,0.417%,
Nc1c(Br)cc(Br)c2c1C(=O)c1ccccc1C2=O,8.37% [at 29.1 µM],
COc1ccc(C(O)(c2cncnc2)C2CC2)cc1 (stereo not given),3.81%,
Cc1nc(N(C)C)nc(OC(=O)N(C)C)c1C,2.57%,
O=C(Cc1ccccc1)OCCc1ccccc1,19.7%,
CCC1(CCC(C)C)C(=O)NC(=O)NC1=O,6.15% [at 81.1 µM],
CN(C1CCCCC1)C1CCCCC1,2.55%,
CCOC(=O)NC(O)C(Cl)(Cl)Cl (stereo not given),3.81%,
C=CCN1C[C@H](C)N([C@H](c2ccc(C(=O)N(CC)CC)cc2)c2cccc(OC)c2)C[C@H]1C,20.4%,
CNC(=O)Oc1cccc(N=CN(C)C)c1,0.756%,
CCCCC1C(=O)NC(=O)N(C2CCCCC2)C1=O (stereo not given),7.14%,
CCOC(=O)C1OC1(C)c1ccccc1 (stereo not given),,inactive
CCCCC(CC)COC(=O)c1c(Br)c(Br)c(Br)c(Br)c1C(=O)OCC(CC)CCCC (stereo not given),-6.55%,
[Cl-].[Cl-].[Hg+2],,773 nM (active) and 1.1 µM (active)
